# Experimental data published in ChEMBL document CHEMBL3433997, “St. Jude Leishmania screening dataset” (2016).
# Target: Solute carrier family 2, facilitated glucose transporter member 1 (Homo sapiens) (UniProt P11166)
# Experiment: ST_JUDE_LEISH: Cytotoxicity at 2uM final concentration against transgenic Leishmania Mexicana promastigotes LmGLUT1 that are glucose transport deficient and complemented with the human glucose transporter GLUT1. Activity is measured by DNA content using SYBR green in vitro
# Assay type: functional
# Solute carrier family 2, facilitated glucose transporter member 1 (Homo sapiens), sequence (P11166 whole entry): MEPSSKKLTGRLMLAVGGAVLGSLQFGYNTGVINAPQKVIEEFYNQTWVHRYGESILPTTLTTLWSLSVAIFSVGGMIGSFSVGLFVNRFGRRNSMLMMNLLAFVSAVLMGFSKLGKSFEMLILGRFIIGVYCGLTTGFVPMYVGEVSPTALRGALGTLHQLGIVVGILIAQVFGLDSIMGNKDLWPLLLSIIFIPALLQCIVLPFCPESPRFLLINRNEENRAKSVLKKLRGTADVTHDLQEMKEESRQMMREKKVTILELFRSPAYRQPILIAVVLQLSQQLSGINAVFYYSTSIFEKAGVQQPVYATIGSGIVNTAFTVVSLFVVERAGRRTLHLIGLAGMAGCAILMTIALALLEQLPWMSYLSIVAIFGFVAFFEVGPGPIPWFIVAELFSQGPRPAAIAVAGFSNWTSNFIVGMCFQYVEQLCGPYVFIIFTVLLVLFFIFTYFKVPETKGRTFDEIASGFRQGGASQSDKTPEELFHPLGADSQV
row,Structure (SMILES),inhibition [%]
1,CN1CCC(N2CCN(Cc3cccc(-c4cccc(-c5nc6ccccc6[nH]5)c4)c3)CC2)CC1,-4.87
2,C=CCN1C(=O)c2[nH]nc(-c3cc(C)c(C)cc3O)c2C1c1cccc(Br)c1 (stereo not given),2.03
3,CN1CCC(C(=O)N(Cc2ccc(-c3ccc(CNCCc4ccccc4)cn3)cc2)Cc2cccc(F)c2)CC1,3.52
4,CC(C)(C)c1ccc(CNC(=O)c2cc(CNC3CCNC3)ccc2O)cc1 (stereo not given),1.88
5,CCNc1cc(C(=O)N[C@@H](Cc2ccccc2)[C@H](O)CNC2C3CC4CC(C3)CC2C4)cc(N2CCCCS2(=O)=O)c1 (stereo not given in full),0.69
6,CC(C)COc1ccc(Cl)cc1Cc1ccc(-c2nc3ccc(F)c(F)c3[nH]2)o1,0.98
7,O=C(/C=C/c1ccc(Cl)c(Cl)c1)NC1CCN(Cc2cccc(O)c2)CC1,2.92
8,O=[N+]([O-])c1cc(/C=N/Nc2nc3ccccc3[nH]2)ccc1O,8.03
9,CC(C)OC(=O)c1cccnc1SCC(=O)Nc1ccc(C(F)(F)F)cc1Cl,1.58
10,COc1ccc(CNCc2cccc(-c3ccc(-c4nc5cccc(C)c5[nH]4)s3)c2)cc1,3.18
11,COc1ccc(CCON2C(=N)N=C(N)NC2(C)C)cc1OC,2.04
12,Cc1cc(C(=O)NCc2ccc(-c3c(C)noc3C)cc2)n(-c2ccccc2)n1,4.79
13,Cc1[nH]c2ccc(C#N)cc2c(=O)c1Br,2.13
14,O=C(Nc1ccccc1Oc1ccccc1)NC1CCN(c2ccnc3cc(Cl)ccc23)C1 (stereo not given),3.65
15,COC1CCC(C(=O)Nc2ccc(-c3cccc(-c4nc5cc(C(F)(F)F)ccc5[nH]4)c3)cc2)CC1 (stereo not given),0.64
16,CCOc1cc(C)ccc1C1CCN(CCCCNC(=O)c2ccc(NC(=O)c3cc(Cl)cc(Cl)c3)cc2)CC1,2.78
17,CCOc1ccc2[nH]c(C)cc(=NN=Cc3ccccc3F)c2c1,4
18,Cc1cc(=O)c(-c2ccc(Oc3cccc(Cl)c3)cc2)c(C)[nH]1,6.01
19,N#Cc1ccc2c(c1)CCN(CCC1CCC(NC(=O)/C=C/c3ccc4[nH]ccc4c3)CC1)CC2 (stereo not given),1.65
20,CN1CCC(N(Cc2ccc(-c3cnc(NCc4ccccc4)nc3)cc2)S(=O)(=O)c2ccccc2)CC1,14

row,Structure (SMILES),inhibition [%]
1,Fc1ccc2[nH]c3c(NCCN4CCCCC4)ncnc3c2c1,-3.47
2,CCN(CCCN1CCCC1)c1cc(C)nc(Nc2ccc(Cl)cc2)n1,1.46
3,O=C(/C=C/c1ccc(Cl)c(Cl)c1)NCCCCCN1CCC(NC(=O)Nc2ccc(Cl)cc2F)CC1,2.9
4,FC(F)(F)c1ccc2[nH]c(-c3cccc(-c4cccc(CNCCc5ccncc5)c4)c3)nc2c1,4.96
5,COc1ccc(CN2CCCC(C(=O)c3ccc(C(F)(F)F)cc3)C2)c(O)c1 (stereo not given),4.79
6,Cc1cnc2ccc(NS(=O)(=O)c3sc4ccc(Cl)cc4c3C)cc2c1N1CCNCC1,3.23
7,COC(=O)c1cccc(CNCc2ccc(-c3ccc(-c4nc5ccccc5[nH]4)s3)cc2)c1,9.31
8,COc1cccc(C(=O)Nc2sc3c(c2C(N)=O)CCCC3)c1OC,0.25
9,Cc1ccc(Cn2cnc3cc(C(=O)Nc4ccc(-c5ccc(CN(C)C)cc5)cc4)ccc3c2=O)o1,5.55
10,COCCn1c(C)nc2ccccc2c1=O,1.04
11,CN(C)CCOc1cc(NC(=O)c2ccc(-c3ccc(Cl)cc3Cl)cc2)ccc1-c1ccccc1,0.11
12,COc1ccc2ncc(Cl)c(CCN3CC[C@@H](CNCc4cc5c(cn4)OCS5)C3)c2n1,6.89
13,COc1c(C=NNc2nc(=Nc3ccccc3)[nH]c(=Nc3ccccc3)[nH]2)ccc(Br)c1O,11.3
14,COc1ccc2c(c1)CCCC2NCCCCNC(=O)c1ccc(NC(=O)c2ccc(Cl)cc2)cc1 (stereo not given),1.92
15,Cc1nc(C)n(CC(=O)Nc2cccc(-c3cccc(-c4nc5cc(C(F)(F)F)ccc5[nH]4)c3)c2)n1,10.2
16,CC(C)(CN)c1nc(-c2ccc(Br)c(O)c2)c(-c2ccncc2)[nH]1,1.39
17,Cc1ccc(C2=NNC3(S2)C(=O)N(C)c2ccccc23)cc1 (stereo not given),5.66
18,Cc1cc(=NN=Cc2cccc(F)c2)c2ccc(F)cc2[nH]1,10.5
19,COc1cc(NC(=O)Nc2cccc3ccccc23)c(OC)cc1Cl,5.02
20,COc1ccc(-c2ccc(CNCc3ccc(F)cc3)cc2)cc1S(=O)(=O)NCCN1CCCC1,0.67
